Compound activity (PubChem BioAssay)
In the library only some 4.5% were active in any assay of this set; here they are far more common.
Efflux pump inh – antifungal efflux pump inhibition, Nile Red retention. hit rate 0.44% among 330,000. S. cerevisiae Candida pump triplex. inhibition, % at 10 µM;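 active = plate passing quality check with inhibition over a set limit, or well fluorescence over plate mean plus 4 SD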;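 also: Nile Red retained in pooled yeast measured as flow cytometry median fluorescence; 0% = buffer negative control and 100% = Enniatin B positive control; higher means more Nile Red kept so more efflux inhibition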
Rce1 inh – inhibitors of yeast Ras-converting enzyme | yeast membranes, quenched prenylated peptide cleavage fluorescence | calls only | hit rate 0.27% among 290,000 | AID 2563;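 active = fall in fluorescence gain of 50% or more versus controls, with final raw signal at or below 3038400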;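 also: plate controls were neutral control wells for no effect and wells lacking membranes for full effect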
HDAC3 inhib – blocks human histone deacetylase 3. hit rate 0.15% among 320,000. recombinant HDAC3, fluorogenic peptide/trypsin coupled, fluorescence. inhibition, % at 8.3 µM; in the data active = inhibition above about 26%, passing the limit was not always enough
Target sequence (O15379 whole entry, looked up): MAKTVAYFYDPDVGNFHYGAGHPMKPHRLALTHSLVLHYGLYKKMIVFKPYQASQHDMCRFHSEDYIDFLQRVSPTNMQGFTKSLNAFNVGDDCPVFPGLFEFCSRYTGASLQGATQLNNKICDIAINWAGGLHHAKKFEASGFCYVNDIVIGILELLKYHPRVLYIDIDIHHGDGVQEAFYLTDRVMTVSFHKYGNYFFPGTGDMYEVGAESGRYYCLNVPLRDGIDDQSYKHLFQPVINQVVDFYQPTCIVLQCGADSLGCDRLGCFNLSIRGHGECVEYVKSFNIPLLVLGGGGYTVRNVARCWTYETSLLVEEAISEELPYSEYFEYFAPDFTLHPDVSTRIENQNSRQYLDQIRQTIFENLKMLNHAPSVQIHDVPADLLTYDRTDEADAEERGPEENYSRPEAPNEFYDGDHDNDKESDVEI
Rtt109 HAT inh – inhibitors of Candida albicans Rtt109/Vps75 histone acetyltransferase; hit rate 0.16% among 330,000; purified Rtt109/Vps75, ThioGlo CoA-SH fluorescence, 4 h; Q5AAJ8; inhibition, % at 34.9 µM;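 active = inhibition of at least 50% in every replicate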
GRK2 aptamer HTS – blocks RNA aptamer binding to human GRK2 | bead flow cytometry, FAM-aptamer displacement from GRK2 | inhibition of aptamer binding, % at 10 µM | hit rate 0.59% among 330,000 | AID 488847;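 active = inhibition of aptamer binding above 40%, roughly 3 SD of noise, on plates passing a quality check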;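 also: median bead fluorescence of bound FAM aptamer so fluorescent compounds give negative values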
ALR inh – blocks human ALR sulfhydryl oxidase activity; purified ALR, DTT oxidation, H2O2 HRP-luminol luminescence; AID 485317; inhibition, % (concentration not given with the values); hit rate 3.8% among 290,000;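 active = mean replicate inhibition above about 79%, with every replicate also reaching it, limit read from the data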
Target sequence (P55789 whole entry, looked up): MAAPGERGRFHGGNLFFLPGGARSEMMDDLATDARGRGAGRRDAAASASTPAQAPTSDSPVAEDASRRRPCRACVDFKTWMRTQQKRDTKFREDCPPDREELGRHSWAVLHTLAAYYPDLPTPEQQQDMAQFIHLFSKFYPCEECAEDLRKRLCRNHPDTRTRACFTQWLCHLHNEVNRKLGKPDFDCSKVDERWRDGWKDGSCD
Active calls of the source: *.

What do the screens show for `CNc1nc(-c2ccc3c(c2)CCN3C(=O)CC(C)(C)C)c(C)s1`?
Efflux pump inh: 0; Rce1 inh: inactive; HDAC3 inhib: 4; Rtt109 HAT inh: 6; GRK2 aptamer HTS: 6; ALR inh: 44

Results for CCCCNC(=O)N1CCCN(c2ccc(C#N)cn2)CC1 ?
Efflux pump inh: 0; Rce1 inh: inactive; HDAC3 inhib: -1; Rtt109 HAT inh: -22; GRK2 aptamer HTS: 1; ALR inh: 4

Results for CCOC(=O)Cc1cc(=O)n2[nH]c(-c3ccc(Cl)cc3)cc2n1 ?
Efflux pump inh: 0; Rce1 inh: inactive; HDAC3 inhib: -1; Rtt109 HAT inh: 12; GRK2 aptamer HTS: 0; ALR inh: -12

What do the screens show for `CCOC(=O)c1ccc(NC(=O)CSc2nc3c(c(=O)n2C)SC(C)C3)cc1` (centres undefined)?
Efflux pump inh: 0; Rce1 inh: inactive; HDAC3 inhib: -2; Rtt109 HAT inh: 4; GRK2 aptamer HTS: 0; ALR inh: 100*

How did Cc1csc(NC(=O)CSc2nnc(-c3cc(C)on3)o2)n1 do in these assays?
Efflux pump inh: 0; Rce1 inh: inactive; HDAC3 inhib: 1; Rtt109 HAT inh: 0; GRK2 aptamer HTS: 0; ALR inh: 94*

How did O=C(Nc1ccc2c(c1)CCC2)c1cc(=O)[nH]c2ccccc12 do in these assays?
Efflux pump inh: 0; Rce1 inh: inactive; HDAC3 inhib: -1; Rtt109 HAT inh: -9; GRK2 aptamer HTS: 0; ALR inh: -4

How did CCN(CC)S(=O)(=O)c1ccc(NC(=S)NC(=O)CC(C)C)cc1 do in these assays?
Efflux pump inh: 0; Rce1 inh: inactive; HDAC3 inhib: 10; Rtt109 HAT inh: 0; GRK2 aptamer HTS: 0; ALR inh: 2

Results for CC(C)=CCC[C@](C)(O[C@@H]1O[C@H](CO[C@@H]2O[C@H](CO)[C@@H](O)[C@H](O)[C@H]2O)[C@@H](O)[C@H](O)[C@H]1O)C1CC[C@]2(C)C1C(=O)CC1[C@@]3(C)CC[C@H](O[C@H]4O[C@@H](CO)[C@H](O)[C@@H](O)[C@@H]4O)C(C)(C)C3CC[C@]12C (some centres undefined) ?
Efflux pump inh: 0; HDAC3 inhib: -2; Rtt109 HAT inh: 1; GRK2 aptamer HTS: 2; ALR inh: -8

Results for Cc1ccn2c(=O)nc(SCC(=O)Nc3ccc4c(c3)OCO4)nc2c1 ?
Efflux pump inh: 0; Rce1 inh: inactive; HDAC3 inhib: 5; Rtt109 HAT inh: -3; GRK2 aptamer HTS: 1; ALR inh: inconclusive

What do the screens show for `COCCn1c(SCC(=O)Nc2ccc3c(c2)OCCO3)nc2c(c1=O)SC(C)C2` (centres undefined)?
Efflux pump inh: 0; HDAC3 inhib: 4; Rtt109 HAT inh: 7; GRK2 aptamer HTS: 2; ALR inh: 99*

Results for O=C1[C@H](Oc2ccccc2)[C@@H](c2ccccc2)N1c1ccncc1 ?
Efflux pump inh: 0; Rtt109 HAT inh: -1; GRK2 aptamer HTS: 6

Results for COc1ccccc1NC(=O)C(C)OC(=O)CCCOc1ccccc1 (centres undefined) ?
Efflux pump inh: 0; Rce1 inh: inactive; HDAC3 inhib: -4; Rtt109 HAT inh: 16; GRK2 aptamer HTS: 20; ALR inh: 2

How did O=C(NCCCn1ccnc1)C(=O)NCC(c1ccco1)N1CCN(c2ccc(F)cc2)CC1 (centres undefined) do in these assays?
Efflux pump inh: 0; Rce1 inh: inactive; HDAC3 inhib: 3; Rtt109 HAT inh: -14; GRK2 aptamer HTS: 2; ALR inh: 98*

Results for CCOC(=O)C1CCN(S(=O)(=O)c2cccc(-c3csc(C)n3)c2)CC1 ?
Efflux pump inh: 0; Rce1 inh: inactive; HDAC3 inhib: 5; Rtt109 HAT inh: -4; GRK2 aptamer HTS: 10; ALR inh: 99*

What do the screens show for `N#CCCn1cc(/C=N/N=C2\NC(=O)C(CC(=O)O)S2)c(-c2ccc(F)cc2)n1` (centres undefined)?
Efflux pump inh: 0; Rce1 inh: inactive; HDAC3 inhib: -6; GRK2 aptamer HTS: 1; ALR inh: -30

Results for COc1ccc(CNC(=O)CS(=O)Cc2nc(-c3ccc(C)cc3)oc2C)cc1 (centres undefined) ?
Efflux pump inh: 0; Rce1 inh: inactive; HDAC3 inhib: -5; Rtt109 HAT inh: 1; GRK2 aptamer HTS: 0; ALR inh: 99*

Results for C/C(=N\NS(=O)(=O)c1ccc([N+](=O)[O-])cc1)c1cccs1 ?
Efflux pump inh: 0; Rce1 inh: inactive; HDAC3 inhib: 2; GRK2 aptamer HTS: 0; ALR inh: 62

What do the screens show for `Cc1ccn2c(Nc3ccccc3C)c(-c3ccccn3)nc2c1`?
Efflux pump inh: 0; Rce1 inh: inactive; HDAC3 inhib: 8; Rtt109 HAT inh: -2; GRK2 aptamer HTS: 1

How did O=C(O)c1ccccc1NC1CCCCC1NS(=O)(=O)c1ccccc1 (centres undefined) do in these assays?
Rce1 inh: inactive; Rtt109 HAT inh: -11

How did O=C1/C(=C\c2ccc(O)c(O)c2)N=C2CCCCCN12 do in these assays?
Efflux pump inh: 0; Rce1 inh: inactive; HDAC3 inhib: 2; Rtt109 HAT inh: 1; GRK2 aptamer HTS: 0; ALR inh: 99*

Results for CCN(CC(=O)Nc1c(F)cccc1F)C(=O)C1Cc2ccccc2CN1S(=O)(=O)CC (centres undefined) ?
Efflux pump inh: 0; Rce1 inh: inactive; HDAC3 inhib: 1; Rtt109 HAT inh: 1; GRK2 aptamer HTS: 2; ALR inh: -6

How did NC(=O)N/N=C/c1ccc(OCc2cccc(Cl)c2)cc1 do in these assays?
Efflux pump inh: 0; Rce1 inh: inactive; HDAC3 inhib: 4; Rtt109 HAT inh: -23; GRK2 aptamer HTS: 0; ALR inh: 5

How did O=C(CSc1nc(O)c(Cc2ccccc2)c(=O)[nH]1)Nc1ccccc1 do in these assays?
Efflux pump inh: 0; Rce1 inh: inactive; HDAC3 inhib: -2; Rtt109 HAT inh: inconclusive; GRK2 aptamer HTS: 7; ALR inh: 99*

Results for COc1ccc(-c2nc(CS(=O)CC(=O)NCc3ccc(Cl)cc3)c(C)o2)cc1OC (centres undefined) ?
Efflux pump inh: 0; Rce1 inh: inactive; HDAC3 inhib: -6; Rtt109 HAT inh: -3; GRK2 aptamer HTS: 0; ALR inh: 99*

Results for Cc1cccc(C(=O)Nc2ccc(O)cc2)c1 ?
Efflux pump inh: 0; Rce1 inh: inactive; HDAC3 inhib: -2; Rtt109 HAT inh: 3; GRK2 aptamer HTS: 10; ALR inh: 99*

What do the screens show for `O=C(O)c1ccc(-c2nc3ccccc3s2)o1`?
Efflux pump inh: 0; Rce1 inh: inactive; HDAC3 inhib: -4; Rtt109 HAT inh: 0; GRK2 aptamer HTS: 0; ALR inh: 1

What do the screens show for `Cn1ccnc1SCC(=O)Nc1ccccc1`?
Efflux pump inh: 0; HDAC3 inhib: -4; GRK2 aptamer HTS: 0; ALR inh: 99*

Results for COc1cc(/C=C2\SC(=S)N(NC(=O)c3ccccc3OC)C2=O)ccc1O ?
Efflux pump inh: 0; Rce1 inh: inactive; HDAC3 inhib: -2; Rtt109 HAT inh: -3; GRK2 aptamer HTS: 6; ALR inh: 1

Results for O=C(CSc1nc(O)c(Cc2ccccc2)c(=O)[nH]1)Nc1nnc(SCc2ccccc2)s1 ?
Efflux pump inh: 0; Rce1 inh: inactive; HDAC3 inhib: -6; Rtt109 HAT inh: -16; GRK2 aptamer HTS: 3; ALR inh: 30

Results for O=C(Cc1ccccc1)NCC(=O)N1CCC1 ?
Efflux pump inh: 0; HDAC3 inhib: -3; Rtt109 HAT inh: 1; GRK2 aptamer HTS: 0; ALR inh: 1

How did CC(C)C(NC(=O)c1ccc(F)cc1)C(=O)NC1(C)CCS(=O)(=O)C1 (centres undefined) do in these assays?
Efflux pump inh: 0; HDAC3 inhib: -2; Rtt109 HAT inh: 7; GRK2 aptamer HTS: 0; ALR inh: 2
